# Assay results taken from PubChem BioAssay AID686978 (National Center for Advancing Translational Sciences (NCATS), 2013).
# Screen size: about 420,000 compounds; about 64,000 (15%) were called active. Not shown: some 27% with an inconclusive outcome. A selection follows. Values without a mark were called inactive. Calls follow the shape of the dose curve; as a rule, active = well fitted inhibition curve with a large enough effect; inconclusive = small, poorly fitted or top-dose-only effect; inactive = flat fitted curve, though single readings scatter.
# Test: qHTS for Inhibitors of human tyrosyl-DNA phosphodiesterase 1 (TDP1): qHTS in cells in absence of CPT; also: nearly all actives have a fitted effect of over 55% in size
# Conditions: DT40 Tdp1-/- hTDP1 cells, no CPT, ATP luminescence, 48 h; activity change, negative = growth inhibition: at 46.2 µM (top of the series)
# How it was run: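 Growth of hTDP1-complemented DT40 Tdp1-knockout cells is measured by ATP luminescence after at least 48 hr compound exposure at 37 °C, with DMSO substituting for the 20 nM CPT used in the parallel screen.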
# % is scaled to controls: 0 for no effect and ±100 for the full control effect; potency is read from the fitted curve at half-maximal effect.
SMILES,"activity change, negative = growth inhibition",Potency
Cc1ccc(S(=O)(=O)/N=S(\C)C(C)C)cc1 (stereo not given),-14.2%,–
Cc1ccccc1OCCC(=O)Nc1c(C)n(C)n(-c2ccccc2)c1=O,0.764%,–
COc1cc(CCN=Cc2ccccc2O)c([N+](=O)[O-])cc1OC,4.05%,–
O=S(=O)(Nc1ncccn1)c1ccc(NS(=O)(=O)c2cccc(Cl)c2Cl)cc1,-12.9%,–
Cc1ccc(NC2(C#N)C(=O)Nc3ccccc32)cc1 (stereo not given),-21.8%,–
COc1ccc2[nH]cc(CCNc3ncnc4ccc(-c5ccccc5CN(C)C)cc34)c2c1,-24%,–
COc1cc(OC)cc(C(=O)N[C@H](C(=O)Nc2nc3ccccc3[nH]2)C(C)C)c1,–,2.59 µM (active)
CCC1CCCCN1C(=O)CSc1nc(C)cc(C)n1 (stereo not given),1.91%,–
CN(CC(=O)Nc1ccccc1Cl)C(=O)c1ccccc1SCC(=O)N1CCCC1,-16.5%,–
CN(CC(=O)Nc1cccc(F)c1)C(=O)CC1CCCC1,-0.65%,–
COc1cccc(CN2CCN(Cc3ccc4cccc(F)c4n3)CC2CCO)c1 (stereo not given),-27.6%,–
O=C(Nc1ccc2c(c1)CCC2)c1ccc(Br)s1,-21.1%,–
COc1ccccc1NC(=O)/C=C/C(=O)O,15%,–
COc1ccc(C(CNC(=O)c2cc3c(s2)CCCC3)N2CCOCC2)cc1 (stereo not given),0.592%,–
OC(c1nc2ccc(F)cc2[nH]1)C(O)c1nc2ccc(F)cc2[nH]1 (stereo not given),-27.1%,–
O=C(COC(=O)/C=C/c1ccc(OC(F)F)cc1)NC1CCCCC1,-11%,–
COC(=O)[C@]12CCCCC=C1N(CCC1=CCCCC1)C(=O)[C@H](CC(=O)NCC1CCCCC1)C2,–,23.1 µM (active)
COc1ccc(-n2c(C)nc3c(cnn3-c3ccc(F)cc3)c2=O)cc1,–,16.4 µM (active)
CC1CCCN(S(=O)(=O)c2ccc3[nH]c(=O)cc(C(=O)NCCc4ccc(Cl)cc4)c3c2)C1 (stereo not given),3.52%,–
COCCN(CCOC)c1nc(N)c2c(N)nc3c(c2c1C#N)CC(=O)N3Cc1ccc(Cl)cc1,-26.2%,–
O=C(CN1CCSCC1)N/N=C/c1ccc(F)cc1F,-6.91%,–
COc1ccc(Cl)cc1N(CC(=O)N1CCCCC1)S(C)(=O)=O,-8.52%,–

SMILES,"activity change, negative = growth inhibition",Potency
NC(=O)C1=C[C@@H](c2ccc3c(c2)OCO3)C[C@@H](OCCCCO)O1,2.17%,–
CC1CCN(C(=O)COC(=O)c2cc(S(=O)(=O)N3CCOCC3)ccc2Cl)CC1,-25.4%,–
CCCCNC(=O)C1CCCNC1=O (stereo not given),-7.1%,–
COc1cccc(C(O)c2nc3ccccc3n2C)c1 (stereo not given),-9.21%,–
CC(C)Cn1c(N2CCN(C(=O)/C=C/c3ccccc3)CC2)nc2ccccc21,–,9.2 µM (active)
O=C(N/N=C/c1ccc(O)c(O)c1)C1c2ccccc2Oc2ccccc21,–,25.9 µM (active)
Cc1ccccc1NC(=O)Cc1nc(COC(=O)c2cccnc2Cl)cs1,-10.3%,–
COc1cccc(NC(=O)c2ccc(Cn3cc([N+](=O)[O-])cn3)o2)c1,-26.5%,–
CCC(=O)Nc1ccc(C(=O)CSc2nnc(CNc3ccc(Cl)cc3)o2)cc1OC,–,12.6 µM (active)
COc1ccc([N+](=O)[O-])cc1N(CC(=O)Nc1ccccc1C(=O)N1CCOCC1)S(C)(=O)=O,-1.39%,–
COc1cccc(CNC(=O)Cn2ncn3c(cc4ccccc43)c2=O)c1,-13.4%,–
CCOc1ccc(Nc2nc(Cc3nnc(SCC(=O)NC4CCCC4)n3C)cs2)cc1,-12.6%,–
C/C(CC(=O)NCc1ccc(Cl)cc1)=N\NC(=O)COc1ccc(C)cc1Br,–,3.26 µM (active)
CN(C(=O)c1ccc2c(c1)N(Cc1cccc(Cl)c1)C(=O)c1ccccc1S2=O)C1CCCCC1 (stereo not given),–,23.1 µM (active)
CCC(=O)Nc1nnc(S(=O)(=O)N2CCCc3ccccc32)s1,-17.1%,–
Cc1nn(C)c(Cl)c1CN1CCC(n2nccc2NC(=O)C2CCCC2)CC1,11.6%,–
C=CC[C@@H](Cc1ccc(F)cc1)C(=O)OC[C@H]1CCCN1C(=O)[C@H](CC=C)CC(=O)N(CCO)Cc1ccccc1,–,18.4 µM (active)
C=CCN(C(=O)Nc1ccc2oc(C)nc2c1)c1ccccc1,–,20.6 µM (active)
O=C(OCC(=O)N1CCc2ccccc21)C1CCCN1S(=O)(=O)c1ccc(Cl)cc1 (stereo not given),-9.63%,–
COc1ccc(/C(O)=C2/C(=O)C(=O)N(CCCN(C)C)C2c2ccccc2)cc1OC (stereo not given),-4.33%,–
COc1cccc(Cn2c(=O)c(CCc3ccccc3)nc3cnc(N(C)C)nc32)c1,-6.83%,–
COc1cc(-c2nnc(NC(=O)CS(=O)(=O)c3ccc(Cl)cc3)o2)cc(OC)c1OC,4.37%,–

SMILES,"activity change, negative = growth inhibition",Potency
COc1ccc(Nc2nc(NCc3ccco3)nc(N/N=C/c3ccccc3Cl)n2)cc1,–,23.1 µM (active)
O=C(CCSc1ccccc1)NCCSc1ccccn1,–,inactive
Cn1nccc1NS(=O)(=O)c1ccc(F)cc1,-11.8%,–
CCOc1ccc(S(=O)(=O)N2CCN=C2Cc2ccccc2)cc1C,-25.1%,–
O=C(COc1ccc(Cl)cc1)Nc1ccc(-c2nc3cc(Cl)ccc3o2)c(O)c1,-19%,–
COc1cc(C2NC(=O)NC(c3ccccc3)=C2C(C)=O)c(Br)cc1OCC(N)=O (stereo not given),-4.31%,–
O=C(CSc1nnc(-c2ccoc2)o1)N1CCOCC1,-1.48%,–
O=C(CCn1ccc2cc(S(=O)(=O)N3CCCC3)ccc21)NCc1cccc(Cl)c1,–,20.6 µM (active)
Cc1ccc(CNC(=O)Cn2cnc(S(=O)(=O)N3CCCCC3)c2)o1,-18.7%,–
COCCn1c(CN2CCC(Cc3ccccc3)CC2)nc2c1c(=O)n(C)c(=O)n2C,–,7.31 µM (active)
COc1ccccc1/C=C/C=N/NC(=O)CN1CCN(Cc2ccccc2)CC1,-25.1%,–
CCO/N=C(/C)c1c(O)cc(-c2ccccc2)n(-c2ccccc2)c1=O,-24.7%,–
C(=N\n1cnnc1)/c1cccnc1,0.108%,–
COc1cc(C(=O)N[C@@H](C)C(=O)NCc2ccco2)cc(OC)c1OC,-2.61%,–
O=C(Nc1cccc2c1N(C(=O)c1ccco1)CCC2)c1ccco1,1.69%,–
COc1ccc(OC)c(C(O)c2nc3ccccc3n2C)c1 (stereo not given),13.2%,–
COc1ccccc1NC1=NC2(CCCC2)N=C(N)N1,–,inactive
Clc1ccc(-c2ncc3ccccn23)c(Cl)c1,-10.1%,–
O=C(O)CCCCCCCCCC[n+]1ccccc1,23%,–
Cc1nc(-c2ccc(Cl)cc2)sc1C1(C)CC(c2ccccc2F)=NO1 (stereo not given),-11.9%,–
COc1ccc(C)cc1S(=O)(=O)N1CCN(S(=O)(=O)c2cc(C(=O)O)ccc2C)CC1,4.86%,–
